Results as given in ChEMBL document CHEMBL2218924, “A broad activity screen in support of a chemogenomic map for kinase signalling research and drug discovery” (Biochem J, 2013).

Columns and labels:
[1] = biological target: Ribosomal protein S6 kinase beta-1 (Homo sapiens) (UniProt P23443); settings: at 1 µM
[2] = biological target: Ribosomal protein S6 kinase beta-1 (Homo sapiens) (UniProt P23443); settings: at 10 µM
[3] = biological target: Serine/threonine-protein kinase Nek6 (Homo sapiens) (UniProt Q9HC98); settings: at 1 µM
Chain of Serine/threonine-protein kinase Nek6 (Homo sapiens) (Q9HC98 whole entry): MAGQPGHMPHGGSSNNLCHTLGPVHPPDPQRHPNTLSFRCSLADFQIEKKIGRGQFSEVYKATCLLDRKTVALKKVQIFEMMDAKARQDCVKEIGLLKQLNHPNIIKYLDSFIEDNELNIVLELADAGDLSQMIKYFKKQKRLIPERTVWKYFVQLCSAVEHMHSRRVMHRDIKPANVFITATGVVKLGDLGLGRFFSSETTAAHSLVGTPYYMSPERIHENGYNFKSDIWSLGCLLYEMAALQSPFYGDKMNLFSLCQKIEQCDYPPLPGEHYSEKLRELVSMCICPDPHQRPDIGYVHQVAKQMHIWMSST

[4] = biological target: Serine/threonine-protein kinase Nek6 (Homo sapiens) (UniProt Q9HC98); settings: at 10 µM
[5] = biological target: Serine/threonine-protein kinase Nek7 (Homo sapiens) (UniProt Q8TDX7); settings: at 1 µM
Chain of Serine/threonine-protein kinase Nek7 (Homo sapiens) (Q8TDX7 whole entry, looked up): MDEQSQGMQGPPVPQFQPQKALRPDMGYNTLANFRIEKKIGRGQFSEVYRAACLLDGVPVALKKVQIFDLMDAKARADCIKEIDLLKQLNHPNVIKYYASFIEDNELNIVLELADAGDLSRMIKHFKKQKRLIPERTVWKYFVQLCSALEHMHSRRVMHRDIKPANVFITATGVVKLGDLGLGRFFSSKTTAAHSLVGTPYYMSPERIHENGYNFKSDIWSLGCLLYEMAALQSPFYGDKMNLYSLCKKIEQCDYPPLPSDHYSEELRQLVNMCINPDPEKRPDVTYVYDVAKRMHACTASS

[6] = biological target: Serine/threonine-protein kinase Nek7 (Homo sapiens) (UniProt Q8TDX7); settings: at 10 µM
[7] = biological target: T1, Serine/threonine-protein kinase NLK (Homo sapiens) (UniProt Q9UBE8); settings: at 1 µM
T1 sequence (whole entry): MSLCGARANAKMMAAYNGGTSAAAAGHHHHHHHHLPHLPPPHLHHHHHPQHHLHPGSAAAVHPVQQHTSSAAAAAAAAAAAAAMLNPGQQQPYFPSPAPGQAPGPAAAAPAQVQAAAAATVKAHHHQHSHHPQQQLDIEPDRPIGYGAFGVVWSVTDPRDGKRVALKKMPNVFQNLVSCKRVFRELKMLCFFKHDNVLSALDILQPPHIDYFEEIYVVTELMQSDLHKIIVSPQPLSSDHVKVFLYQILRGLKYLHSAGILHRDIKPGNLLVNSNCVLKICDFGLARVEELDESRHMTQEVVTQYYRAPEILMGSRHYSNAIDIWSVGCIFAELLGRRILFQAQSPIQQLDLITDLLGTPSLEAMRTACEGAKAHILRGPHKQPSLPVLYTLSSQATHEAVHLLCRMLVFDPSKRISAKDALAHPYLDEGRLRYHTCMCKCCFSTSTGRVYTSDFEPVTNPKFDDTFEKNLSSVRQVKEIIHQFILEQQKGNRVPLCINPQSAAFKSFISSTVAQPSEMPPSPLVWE

[8] = biological target: T1, Serine/threonine-protein kinase NLK (Homo sapiens); settings: at 10 µM
[9] = biological target: Serine/threonine-protein kinase PAK 2 (Homo sapiens) (UniProt Q13177); settings: at 1 µM
Chain of Serine/threonine-protein kinase PAK 2 (Homo sapiens) (Q13177 whole entry): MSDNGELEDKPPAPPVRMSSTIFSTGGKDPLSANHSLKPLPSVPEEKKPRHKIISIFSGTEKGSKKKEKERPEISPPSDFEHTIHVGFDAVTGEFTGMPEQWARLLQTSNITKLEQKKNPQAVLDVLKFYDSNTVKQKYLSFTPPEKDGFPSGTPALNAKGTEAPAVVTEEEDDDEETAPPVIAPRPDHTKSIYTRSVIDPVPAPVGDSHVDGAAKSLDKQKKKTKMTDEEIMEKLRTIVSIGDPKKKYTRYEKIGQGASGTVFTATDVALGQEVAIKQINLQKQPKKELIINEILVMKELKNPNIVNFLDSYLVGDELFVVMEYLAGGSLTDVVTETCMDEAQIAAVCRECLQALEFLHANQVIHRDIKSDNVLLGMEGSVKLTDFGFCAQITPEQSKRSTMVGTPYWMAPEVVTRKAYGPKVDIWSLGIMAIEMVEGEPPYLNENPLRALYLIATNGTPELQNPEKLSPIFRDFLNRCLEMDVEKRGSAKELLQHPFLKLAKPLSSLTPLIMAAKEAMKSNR

[10] = biological target: Serine/threonine-protein kinase PAK 2 (Homo sapiens) (UniProt Q13177); settings: at 10 µM
[11] = biological target: Serine/threonine-protein kinase PAK 4 (Homo sapiens) (UniProt O96013); settings: at 1 µM
[12] = biological target: Serine/threonine-protein kinase PAK 4 (Homo sapiens) (UniProt O96013); settings: at 10 µM
[13] = biological target: Serine/threonine-protein kinase PAK 5 (Homo sapiens) (UniProt Q9P286); settings: at 1 µM
[14] = biological target: Serine/threonine-protein kinase PAK 5 (Homo sapiens) (UniProt Q9P286); settings: at 10 µM
[15] = biological target: Serine/threonine-protein kinase PAK 6 (Homo sapiens) (UniProt Q9NQU5); settings: at 1 µM
Chain of Serine/threonine-protein kinase PAK 6 (Homo sapiens) (Q9NQU5 whole entry, looked up, the tested form may be a part): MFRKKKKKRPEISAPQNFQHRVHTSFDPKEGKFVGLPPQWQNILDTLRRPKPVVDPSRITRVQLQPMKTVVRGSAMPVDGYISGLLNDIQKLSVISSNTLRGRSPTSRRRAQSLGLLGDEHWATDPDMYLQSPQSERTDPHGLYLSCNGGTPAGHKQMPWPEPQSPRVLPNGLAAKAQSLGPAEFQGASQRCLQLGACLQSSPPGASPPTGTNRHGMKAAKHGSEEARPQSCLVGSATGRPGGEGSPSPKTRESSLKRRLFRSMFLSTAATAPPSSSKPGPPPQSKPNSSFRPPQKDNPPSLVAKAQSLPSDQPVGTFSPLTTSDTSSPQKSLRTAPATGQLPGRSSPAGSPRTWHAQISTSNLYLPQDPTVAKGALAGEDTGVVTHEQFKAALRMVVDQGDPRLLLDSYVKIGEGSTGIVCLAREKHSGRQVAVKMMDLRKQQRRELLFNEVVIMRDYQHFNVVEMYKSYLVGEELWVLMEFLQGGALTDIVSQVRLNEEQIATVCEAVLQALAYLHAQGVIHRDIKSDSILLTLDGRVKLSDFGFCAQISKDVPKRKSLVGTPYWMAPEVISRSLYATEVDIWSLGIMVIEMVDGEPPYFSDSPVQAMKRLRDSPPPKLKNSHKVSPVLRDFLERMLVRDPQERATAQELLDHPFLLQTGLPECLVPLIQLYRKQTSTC

[16] = biological target: Serine/threonine-protein kinase PAK 6 (Homo sapiens) (UniProt Q9NQU5); settings: at 10 µM
[17] = biological target: PAS domain-containing serine/threonine-protein kinase (Homo sapiens) (UniProt Q96RG2); settings: at 10 µM
[18] = biological target: Activated CDC42 kinase 1 (Homo sapiens) (UniProt Q07912); settings: at 1 µM
Chain of Activated CDC42 kinase 1 (Homo sapiens) (Q07912 whole entry, looked up): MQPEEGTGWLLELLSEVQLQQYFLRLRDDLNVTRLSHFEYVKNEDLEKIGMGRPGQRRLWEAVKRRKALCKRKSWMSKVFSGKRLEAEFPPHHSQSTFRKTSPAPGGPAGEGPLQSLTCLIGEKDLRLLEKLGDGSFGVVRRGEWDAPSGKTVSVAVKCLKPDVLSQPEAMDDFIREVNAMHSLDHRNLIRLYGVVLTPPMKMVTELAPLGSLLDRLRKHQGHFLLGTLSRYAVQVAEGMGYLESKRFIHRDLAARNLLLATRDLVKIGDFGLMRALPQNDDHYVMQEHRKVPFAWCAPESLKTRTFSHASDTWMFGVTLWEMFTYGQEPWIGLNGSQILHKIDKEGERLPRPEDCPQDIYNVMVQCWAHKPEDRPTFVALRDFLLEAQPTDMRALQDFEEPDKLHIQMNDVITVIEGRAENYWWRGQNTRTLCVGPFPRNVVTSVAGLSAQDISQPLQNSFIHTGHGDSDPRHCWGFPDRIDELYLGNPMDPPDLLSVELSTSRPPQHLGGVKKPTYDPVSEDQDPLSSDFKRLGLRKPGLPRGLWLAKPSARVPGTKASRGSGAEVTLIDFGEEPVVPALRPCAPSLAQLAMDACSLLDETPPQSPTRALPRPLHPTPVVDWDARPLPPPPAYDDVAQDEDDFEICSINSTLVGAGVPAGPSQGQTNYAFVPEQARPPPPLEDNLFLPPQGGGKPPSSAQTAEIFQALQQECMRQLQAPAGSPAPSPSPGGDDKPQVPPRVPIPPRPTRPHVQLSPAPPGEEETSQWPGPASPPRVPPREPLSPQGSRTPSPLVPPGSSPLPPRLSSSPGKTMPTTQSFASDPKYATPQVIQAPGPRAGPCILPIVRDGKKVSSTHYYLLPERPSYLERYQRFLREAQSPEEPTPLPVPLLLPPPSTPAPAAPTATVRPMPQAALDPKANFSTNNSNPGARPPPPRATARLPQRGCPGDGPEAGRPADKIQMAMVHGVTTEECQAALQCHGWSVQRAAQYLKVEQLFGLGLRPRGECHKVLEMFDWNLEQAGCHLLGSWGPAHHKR

[19] = biological target: Activated CDC42 kinase 1 (Homo sapiens) (UniProt Q07912); settings: at 10 µM
[20] = biological target: ALK tyrosine kinase receptor (Homo sapiens) (UniProt Q9UM73); settings: at 1 µM
Chain of ALK tyrosine kinase receptor (Homo sapiens) (Q9UM73 19-1620 limits assumed): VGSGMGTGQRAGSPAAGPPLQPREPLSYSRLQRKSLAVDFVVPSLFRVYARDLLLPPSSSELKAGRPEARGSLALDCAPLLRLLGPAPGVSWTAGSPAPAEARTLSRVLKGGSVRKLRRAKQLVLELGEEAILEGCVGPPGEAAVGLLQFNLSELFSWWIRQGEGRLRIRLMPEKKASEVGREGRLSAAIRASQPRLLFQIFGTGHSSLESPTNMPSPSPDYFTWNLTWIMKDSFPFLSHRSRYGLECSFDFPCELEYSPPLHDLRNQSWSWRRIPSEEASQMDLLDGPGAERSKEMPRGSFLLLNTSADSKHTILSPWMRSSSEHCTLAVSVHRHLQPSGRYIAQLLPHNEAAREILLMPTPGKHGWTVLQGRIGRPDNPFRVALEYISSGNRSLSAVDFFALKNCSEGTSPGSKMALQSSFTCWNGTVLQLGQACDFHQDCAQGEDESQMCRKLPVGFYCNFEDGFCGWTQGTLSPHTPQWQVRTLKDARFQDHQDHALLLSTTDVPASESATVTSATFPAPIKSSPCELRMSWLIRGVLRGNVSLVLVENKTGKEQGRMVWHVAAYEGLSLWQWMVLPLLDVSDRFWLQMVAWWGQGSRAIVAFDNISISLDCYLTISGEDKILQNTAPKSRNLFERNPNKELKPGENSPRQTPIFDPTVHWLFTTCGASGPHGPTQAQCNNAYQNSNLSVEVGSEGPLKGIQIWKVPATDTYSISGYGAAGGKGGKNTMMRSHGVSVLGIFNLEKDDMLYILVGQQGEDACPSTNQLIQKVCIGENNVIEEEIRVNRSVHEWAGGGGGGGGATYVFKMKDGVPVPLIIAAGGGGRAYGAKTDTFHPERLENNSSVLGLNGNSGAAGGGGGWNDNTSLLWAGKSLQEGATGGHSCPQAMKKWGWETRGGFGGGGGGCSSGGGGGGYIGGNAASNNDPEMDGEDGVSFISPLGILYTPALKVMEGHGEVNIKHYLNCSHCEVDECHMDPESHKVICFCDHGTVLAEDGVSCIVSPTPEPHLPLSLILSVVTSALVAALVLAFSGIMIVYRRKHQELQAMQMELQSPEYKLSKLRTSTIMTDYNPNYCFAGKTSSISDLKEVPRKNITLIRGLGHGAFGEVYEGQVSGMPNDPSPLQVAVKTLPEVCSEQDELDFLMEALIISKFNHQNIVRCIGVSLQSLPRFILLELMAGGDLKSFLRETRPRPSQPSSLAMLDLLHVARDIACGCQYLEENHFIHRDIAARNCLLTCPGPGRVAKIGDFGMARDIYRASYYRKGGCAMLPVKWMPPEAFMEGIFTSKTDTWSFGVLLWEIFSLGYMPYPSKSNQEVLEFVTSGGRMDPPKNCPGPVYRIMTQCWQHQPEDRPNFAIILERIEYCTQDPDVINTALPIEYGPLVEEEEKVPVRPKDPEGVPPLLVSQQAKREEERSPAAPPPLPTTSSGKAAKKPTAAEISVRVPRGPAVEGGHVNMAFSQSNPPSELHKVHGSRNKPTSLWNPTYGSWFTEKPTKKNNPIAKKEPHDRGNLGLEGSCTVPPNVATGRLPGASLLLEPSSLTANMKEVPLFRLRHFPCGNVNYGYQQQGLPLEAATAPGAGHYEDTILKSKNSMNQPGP

Chain of Ribosomal protein S6 kinase beta-1 (Homo sapiens) (P23443 whole entry, looked up): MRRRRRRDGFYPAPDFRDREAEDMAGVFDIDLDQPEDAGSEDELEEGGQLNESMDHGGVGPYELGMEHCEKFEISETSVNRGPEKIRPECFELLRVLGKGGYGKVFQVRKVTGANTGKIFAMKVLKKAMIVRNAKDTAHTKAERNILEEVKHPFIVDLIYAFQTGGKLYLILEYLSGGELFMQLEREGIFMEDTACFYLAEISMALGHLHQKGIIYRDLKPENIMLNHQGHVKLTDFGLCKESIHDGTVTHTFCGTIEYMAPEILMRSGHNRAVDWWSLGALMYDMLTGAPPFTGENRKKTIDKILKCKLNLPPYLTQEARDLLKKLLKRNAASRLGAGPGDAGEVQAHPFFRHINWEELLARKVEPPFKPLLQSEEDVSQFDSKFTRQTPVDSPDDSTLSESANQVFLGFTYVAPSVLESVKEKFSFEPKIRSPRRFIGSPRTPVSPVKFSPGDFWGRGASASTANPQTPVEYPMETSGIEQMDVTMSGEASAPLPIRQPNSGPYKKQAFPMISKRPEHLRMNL

SMILES	residual activity [1]	residual activity [2]	residual activity [3]	residual activity [4]	residual activity [5]	residual activity [6]	residual activity [7]	residual activity [8]	residual activity [9]	residual activity [10]	residual activity [11]	residual activity [12]	residual activity [13]	residual activity [14]	residual activity [15]	residual activity [16]	residual activity [17]	residual activity [18]	residual activity [19]	residual activity [20]
COc1ccc(S(=O)(=O)N(CCO)c2ccccc2CN(C)C/C=C/c2ccc(Cl)cc2)cc1	97%	78%	110% (inactive)	115%	106% (inactive)	93% (inactive)	93%	92%	97%	86%	94%	93%	100%	77%	105%	64%	87%	68%	60%	68%
Cn1cnc2cc3c(Nc4cccc(Br)c4)ncnc3cc21	95%	71%	104% (inactive)	104%	100% (inactive)	103% (inactive)	93%	73%	93%	90%	100%	89%	98%	90%	90%	106%	77%	66%	16%	85%
CO[C@@H]1[C@H](N(C)C(=O)c2ccccc2)C[C@H]2O[C@]1(C)n1c3ccccc3c3c4c(c5c6ccccc6n2c5c31)C(=O)NC4	4%	1%	93% (inactive)	92%	91% (inactive)	82% (inactive)	90%	73%	72%	50%	64%	43%	52%	48%	49%	26%	0%	11%	-1%	32%
O=C1Nc2cc(Br)ccc2/C1=C1/Nc2ccccc2/C1=N\O	30%	29%	108% (inactive)	106%	102% (inactive)	85% (inactive)	79%	85%	75%	88%	30%	25%	39%	55%	51%	21%	115%	14%	2%	35%
Oc1n[nH]c2nnc(-c3c(-c4ccccc4)nn4ccccc34)cc12	106%	96%	103% (inactive)	110%	100% (inactive)	96% (inactive)	90%	86%	94%	99%	95%	92%	101%	101%	98%	98%	104%	29%	14%	92%
COc1cccc(-c2cc(=O)c3ccccc3o2)c1N	119%	106%	114% (inactive)	114%	111% (inactive)	106% (inactive)	107%	87%	103%	102%	105%	96%	122%	99%	96%	89%	101%	83%	70%	95%
COc1cc2ncnc(Nc3ccc(Oc4ccccc4)cc3)c2cc1OC	92%	88%	97% (inactive)	118%	97% (inactive)	112% (inactive)	96%	82%	98%	87%	94%	80%	108%	136%	98%	124%	131%	28%	9%	54%
CN(C)c1ccc(/C=C2\C(=O)Nc3ccccc32)cc1	69%	29%	108% (inactive)	107%	118% (inactive)	116% (inactive)	110%	88%	96%	100%	100%	83%	95%	77%	83%	77%	23%	89%	62%	80%
CC(C)n1cnc2/c(=N/c3cccc(Cl)c3)nc(NCCO)[nH]c21	36%	15%	118% (inactive)	98%	102% (inactive)	84% (inactive)	88%	70%	109%	98%	62%	15%	80%	33%	43%	25%	114%	14%	5%	81%
CO[C@H]1[C@@H](OC)C[C@H](C)[C@@H](OC)C2=CC(=O)C=C(NC(=O)/C(C)=C/C=C/[C@H](OC)[C@@H](OC(N)=O)/C(C)=C/[C@@H]1C)C2=O	75%	43%	103% (inactive)	112%	89% (inactive)	76% (inactive)	110%	83%	108%	83%	106%	92%	92%	64%	99%	84%	59%	92%	72%	71%
N#C/C(=C(\N)Sc1ccc(N)cc1)c1ccccc1C(F)(F)F	68%	56%	113% (inactive)	112%	101% (inactive)	90% (inactive)	87%	95%	99%	98%	101%	94%	90%	89%	96%	96%	105%	50%	43%	65%
O=c1c2ccccc2[nH]c(=S)n1CCN1CCC(=C(c2ccc(F)cc2)c2ccc(F)cc2)CC1	79%	42%	99% (inactive)	107%	103% (inactive)	94% (inactive)	111%	93%	103%	103%	106%	99%	84%	47%	82%	41%	53%	83%	70%	81%
COc1cc2ncnc(Nc3ccc(O)c(Br)c3)c2cc1OC	60%	31%	86% (inactive)	110%	99% (inactive)	96% (inactive)	69%	30%	104%	80%	89%	77%	98%	98%	123%	104%	8%	14%	1%	19%
CNc1cc2c(Nc3cccc(Br)c3)ncnc2cn1	126%	145%	94% (inactive)	108%	94% (inactive)	95% (inactive)	87%	45%	111%	99%	88%	65%	97%	104%	101%	89%	57%	46%	11%	78%
O=C(Nc1cccc(Nc2nccc(Nc3cccc(C(F)(F)F)c3)n2)c1)C1CC1	83%	62%	107% (inactive)	105%	103% (inactive)	104% (inactive)	95%	39%	116%	58%	80%	34%	97%	107%	90%	52%	47%	25%	5%	69%
CC(C)n1cnc2c(NCc3ccccc3)nc(NCCCO)nc21	105%	100%	107% (inactive)	115%	101% (inactive)	95% (inactive)	95%	86%	106%	100%	97%	80%	108%	96%	95%	72%	98%	76%	58%	87%
COc1ccc(OC)c2c(=S)c3ccccc3[nH]c12	115%	86%	97% (inactive)	91%	103% (inactive)	97% (inactive)	85%	76%	90%	73%	95%	90%	115%	101%	95%	80%	102%	83%	57%	79%
Cc1nc2cc3nc(-c4cccs4)cnc3cc2n1C	98%	112%	104% (inactive)	112%	102% (inactive)	107% (inactive)	104%	95%	99%	86%	95%	101%	106%	105%	111%	102%	86%	107%	74%	93%
COc1ccc(C(=O)Nc2sc3c(c2C(N)=O)CCCC3)cc1OC	106%	83%	90% (inactive)	103%	87% (inactive)	83% (inactive)	88%	90%	96%	90%	92%	86%	104%	116%	95%	93%	90%	77%	54%	56%
O=c1cc(-c2cccc3c2Sc2ccccc2S3)oc(N2CCOCC2)c1	119%	93%	108% (inactive)	122%	109% (inactive)	140% (inactive)	101%	101%	113%	95%	106%	96%	108%	91%	89%	72%	80%	89%	84%	97%
O=C1NC(=O)/C(=C\c2ccc3nccnc3c2)S1	68%	50%	91% (inactive)	96%	100% (inactive)	106% (inactive)	89%	55%	102%	75%	95%	86%	86%	99%	92%	94%	11%	84%	66%	49%
Cc1ccc(NC2=CC(=O)c3sc(C)nc3C2=O)cc1	115%	78%	106% (inactive)	104%	109% (inactive)	92% (inactive)	86%	85%	93%	92%	98%	93%	121%	94%	102%	80%	82%	80%	71%	86%
CCN(CC)CCCCN1c2ccccc2Oc2ccc(Cl)cc21	79%	90%	106% (inactive)	113%	116% (inactive)	115% (inactive)	113%	96%	117%	120%	107%	97%	100%	90%	104%	109%	13%	113%	81%	92%
C[C@@H](N)[C@H]1CC[C@H](C(=O)Nc2ccncc2)CC1	101%	71%	106% (inactive)	107%	111% (inactive)	112% (inactive)	100%	101%	106%	104%	92%	77%	104%	106%	117%	109%	85%	97%	95%	116%
